Source: PubChem BioAssay (National Center for Advancing Translational Sciences (NCATS))
Pf Dd2 growth – blocks in vitro growth of P. falciparum Dd2; P. falciparum Dd2 growth, SYBR Green, 72 h; Potency, µM (titrated, usually from 28.9 µM), for inactives: at the top dose activity, negative = inhibition, hits mostly inhibitors; 120,000 tested, 4.3% active; active = well fitted inhibition curve with a large enough effect;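 note: plate controls were DMSO vehicle for no effect and reference drug for full effect; nearly all actives have a fitted effect of over 65% in size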
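Readout: SYBR Green fluorescence, 485 nm excitation, 535 nm emission, after ~16 h lysis at 37C. Before that, Dd2-infected red cells (2.5% hematocrit) grew 72 h with compound, 29 uM top final concentration.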
Active calls of the source: *; [ ] = dose if it differs, or a comment. The sample as a whole holds a higher share of hits than the screen did. Potency is the fitted concentration of half-maximal effect.

CCn1cc(S(=O)(=O)N2CCC3(CCCN(CC4CC4)C3=O)C2)cn1 (stereo not drawn) was read as Pf Dd2 growth -6.0%.
Screening FC(F)(F)c1ccc(CN2CC[C@H](c3nnc(-c4ccccc4)o3)C2)cc1 returned Pf Dd2 growth inactive.
N#Cc1ccc(C(=O)N2CCCC(n3cc(-c4nc(-c5ccccc5)no4)nn3)C2)cc1 (stereo not drawn) was read as Pf Dd2 growth 4.47µM*.
Screening C#CCN(C)C(=O)C[C@@H]1c2nc(NC(=O)CCCCC)sc2C[C@@H]2[C@](C)(CO)[C@H](O)CC[C@]21C returned Pf Dd2 growth 10µM*.
COc1ccc(Nc2cnc3ccc(-c4ccccc4OC)nn23)cc1OC was read as Pf Dd2 growth -3.7%[44.1 µM].
Screening c1cncc(OCc2nc(C3CCNCC3)no2)c1 returned Pf Dd2 growth 12.5%.
`Cc1ccc(CNC(=O)c2ccc3c(c2)N(C)C2CCCCCN2C3=O)cc1C` (stereo not drawn) gave Pf Dd2 growth inactive.
For CCCCN(C)CCCNC(=O)C1CCN(S(=O)(=O)CC)CC1 the results were Pf Dd2 growth 9.0%.
Screening COC(=O)c1ccc2c(c1)nc1n2[C@@H](CNCc2ccc(C(F)(F)F)cc2)COC1 returned Pf Dd2 growth inactive.
Screening O=C(NC1CCCC1)N1CCCCC12Cc1ccccc1NC2=O (stereo not drawn) returned Pf Dd2 growth -1.7%[44.1 µM].
COCCC(=O)N1CCC(N2C(=O)C3(CCCCC3)C2c2ccccc2)CC1 (stereo not drawn) was read as Pf Dd2 growth -28.3%.
Screening Cc1ccccc1N1Cc2c(NCC3CC3)ncnc2N(C)CC1=O returned Pf Dd2 growth -2.5%.
Screening CSc1ccc(-c2cccc(C(=O)O)c2)cc1 returned Pf Dd2 growth inactive.
CN(C(=O)CN1C(=O)NC(c2ccc(Cl)cc2)C2=C1COC2=O)c1ccccc1 (stereo not drawn) was read as Pf Dd2 growth inactive.
CNC(=O)[C@@H](C1CCCCC1)N1CCC[C@H]1C(=O)N1CCC1 was read as Pf Dd2 growth 28.1%[44.1 µM].
Screening CCCOCCCNC(=O)c1c(C)noc1-c1ccc(C(C)(C)C)cc1 returned Pf Dd2 growth -10.1%.
COCCN1C(=O)c2ccccc2C(C(=O)NCCc2ccccc2)C12CCCC2 (stereo not drawn) was read as Pf Dd2 growth -19.7%.
`C=Cc1ccc(Cn2c(=O)n(CC3CCC(C(=O)NC(C)C)CC3)c(=O)c3sccc32)cc1` (stereo not drawn) gave Pf Dd2 growth 11.2µM*.
Cc1ccc(Cl)cc1N1CCN(C(=O)C2CCCN(Cc3nc(-c4cccc(Cl)c4)oc3C)C2)CC1 (stereo not drawn) was read as Pf Dd2 growth -4.0%.
Cc1ccc2c(c1)C(c1ccccc1)N(C(=O)c1ccc(S(=O)(=O)N3CCCC3)cc1)CC(=O)N2 (stereo not drawn) was read as Pf Dd2 growth -21.5%.
`CCOc1ccc(-n2c(=O)c3c4c(sc3n(Cc3cc(=O)n5cc(Cl)ccc5n3)c2=O)CCC4)cc1` gave Pf Dd2 growth 1.1%.
CN(Cc1ccccc1)C(=O)[C@@H]1Cc2nc[nH]c2CN1C was read as Pf Dd2 growth -20.8%[44.1 µM].
For Cc1cccnc1CN(C)c1ccc(C(=O)NCc2noc(C(C)C)n2)cn1 the results were Pf Dd2 growth -9.4%.
Cc1ccc(C(=O)NCC(=O)N2CCCCCNC(=O)CC2c2ccccc2)cn1 (stereo not drawn) was read as Pf Dd2 growth 42.3%.
O=C(C[C@@H]1C[C@H]2O[C@H](CNCc3cnccc3C(F)(F)F)[C@@H](O)[C@H]2O1)N1CCOCC1 was read as Pf Dd2 growth 19.1%.
For O=C1NC2(CCCN(C(=O)c3ccc(F)cc3)C2)COc2ccccc21 (stereo not drawn) the results were Pf Dd2 growth inactive.
Screening O=C1C(OCC2CC2)C2(CCCCC2)N1C1CCN(Cc2cccnc2)CC1 (stereo not drawn) returned Pf Dd2 growth 8.91µM*.
COc1ccc(C)cc1NC(=O)N1CCC(OC2CCN(Cc3ccccc3)CC2)CC1 was read as Pf Dd2 growth 11.2µM*.
O=C(c1ccc2c(c1)N(Cc1c(F)cccc1Cl)C(=O)c1ccccc1S2)N1CCC2(CC1)OCCO2 was read as Pf Dd2 growth 10µM*.
CN1CCC(Oc2ncccc2C(=O)NCCc2ccccn2)CC1 was read as Pf Dd2 growth -14.6%.
For CCN(C)C(=O)Cn1c(Cc2ccccc2)nn(-c2ccccc2OC)c1=O the results were Pf Dd2 growth -12.6%.
O=C(c1ccccc1)N1CCC(Cc2nc(C3CCOCC3)no2)CC1 was read as Pf Dd2 growth 39.9%.
Screening c1ccc(CN2CCCC3(CC(c4ccccn4)=NO3)C2)cc1 (stereo not drawn) returned Pf Dd2 growth -3.7%.
`O=C1NCCCCCCN(C(=O)c2cnccn2)[C@H]2CCC[C@@H]12` gave Pf Dd2 growth 1.8%.
Screening Cc1ccc(S(=O)(=O)c2cn(Cc3ccccc3)c3cc(N4CCCCC4)c(F)cc3c2=O)cc1 returned Pf Dd2 growth -23.4%.
Screening CCOC(=O)C1=C(CN(C)Cc2ccccc2)NC(=O)NC1c1ccc(OC)cc1 (stereo not drawn) returned Pf Dd2 growth inactive.
For COc1cncc([C@@H](NC(=O)c2ccc3c(c2)CCC3)C2CC(O)C2)c1 (stereo partly drawn) the results were Pf Dd2 growth 1.0%.
Screening COc1ccc(CCN2CCCC(CN(C)C(=O)c3cnn(C(C)C)c3)C2)cc1 (stereo not drawn) returned Pf Dd2 growth inactive.
Cc1noc(-c2cn(C3CCN(C(=O)c4ccc[nH]4)C3)nn2)n1 (stereo not drawn) was read as Pf Dd2 growth inactive.
c1ccc(CCc2nc3nccc(-c4ccco4)n3n2)cc1 was read as Pf Dd2 growth -9.7%.
`CC(=O)N1CCC(C(=O)N[C@H]2CCN3C(=O)N(c4ccc(C)cc4)C(=O)[C@@H]3C2)CC1` gave Pf Dd2 growth -0.7%[44.1 µM].
`O=C(NC1CCCc2c1[nH]c1ccc(F)cc21)c1cccs1` (stereo not drawn) gave Pf Dd2 growth inactive.
For C=CCN(C)C(=O)C[C@@H]1c2nc(NC(=O)COC)sc2C[C@@H]2[C@](C)(CO)[C@H](O)CC[C@]21C the results were Pf Dd2 growth -7.8%.
O=C(N[C@H]1CCC[C@H]1O)C1(Oc2ccc(Cl)cc2)CCNCC1 was read as Pf Dd2 growth -19.4%.
Screening Cc1ccc(S(=O)(=O)N2CCC(OC3CCN(Cc4ccccc4)CC3)CC2)cc1C returned Pf Dd2 growth 0.891µM*.
For COc1ccc(-c2cc(N3CCC(NC(=O)c4ccc(Cl)cc4)C3)n[nH]2)cc1 (stereo not drawn) the results were Pf Dd2 growth inactive.
`CCOc1ccc(NC(=O)Cn2cc(C(=O)c3ccc(C)c(C)c3)c(=O)c3cc(OC)c(OC)cc32)cc1` gave Pf Dd2 growth 11.7%.
COCCN1CCNc2nc(COc3ccccc3OC(F)(F)F)n(Cc3ccccc3)c2C1=O was read as Pf Dd2 growth inactive.
CC(NC(=O)Cn1c(=O)oc2cc(S(=O)(=O)N3CCCCCC3)ccc21)c1ccccc1 (stereo not drawn) was read as Pf Dd2 growth 17.0%.
For O=C(Nc1cccc(Cl)c1F)N1CCC(OC2CCN(Cc3ccccc3)CC2)CC1 the results were Pf Dd2 growth 6.31µM*.
Screening COc1ccc(C(=O)NCCn2cc(SCC(=O)Nc3ccc(F)cc3)c3ccccc32)cc1 returned Pf Dd2 growth inactive.
Screening CN(C)C(=O)c1c[nH]c2cccnc12 returned Pf Dd2 growth 14.5%[44.1 µM].
CN1CCCCCC(O)c2cc(C(=O)N3CCN(c4ccccn4)CC3)ccc21 (stereo not drawn) was read as Pf Dd2 growth inactive.
